This passage reports growth inhibition, inhibition and outcome results from PubChem BioAssay.

As a reminder, the inhibition is the relative decrease from the control value, in per cent.

Values without a mark were called inactive. For some assays here: Measured potencies and affinities stand elsewhere. Activity calls are given as the source filed them. Unless noted, the rule behind the calls is not given here.

Assay [1] is described as follows: antimalarial activity against Dd2 strain (AID 2302;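 active = growth inhibition above 50% at the single 2 µM test dose, taken to imply half-maximal potency below 2 µM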;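 note: 0% = DMSO untreated growth and 100% = chloroquine plus artemisinin killed control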). The settings on record: P. falciparum Dd2 in RBCs, LDH growth readout, 72 h; at 2 µM; active compounds read high.
Assay [2] in a line: HepG2 cytotoxicity, primary screen, cytotoxicity control for P. falciparum antimalarial project, cell-based, ATP luminescence (AID 2303;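 active = inhibition above 50%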;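 note: 0% = DMSO wells and 100% = digitonin-killed cells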). Conditions: HepG2 viability, 24-48 h, at 10 µM, active compounds read high.
In assay [3] the target is L-lactate dehydrogenase (Plasmodium falciparum (isolate CDC / Honduras)) (UniProt Q27743). Description: PfLDH activity inhibition – cell lysate, 3D7 strain, counter-screen for P. falciparum growth inhibition project (AID 2304).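 Note: 0% = vehicle and 100% = reference inhibitor.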 The settings on record: P. falciparum 3D7 crude extract, LDH APAD/NBT absorbance; at 2 µM; active compounds read high. In general terms: The purpose of a counterscreen is to sort out artefacts and off-target activity.

The nature of assay [4]: inhibition of 3D7 malaria parasite growth – strain 3D7 (AID 2306).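 Note: 0% = DMSO wells and 100% = chloroquine plus artemisinin control wells.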 Conditions: P. falciparum 3D7 erythrocytic growth, LDH absorbance, 72 h; at 2 µM; active compounds read high.
In assay [5] the target is Calcium-dependent protein kinase 1 (Plasmodium falciparum (isolate 3D7)) (UniProt P62344). Description: PfCDPK1 kinase inhibitors, biochemical, TCAMS library (AID 1159585; cut-off not given, nearly all actives have IC50 up to about 0.98 µM;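 note: inhibitors leave more ATP so luminescence rises with inhibition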). The settings on record: recombinant PfCDPK1, Kinase-Glo ATP depletion luminescence. A general note: Kinase-Glo reads ATP consumption through a luciferase reaction.
In assay [6] the target is Plasmodium falciparum protein kinase 6 (PK6, PF3D7_1337100) (UniProt Q8IDW1). Briefly: PfPK6 kinase inhibitors, biochemical, TCAMS library (AID 1159586). The settings on record: recombinant PfPK6, Kinase-Glo ATP depletion luminescence.
Assay [7] has as its target Protein kinase 7 (PK7), Plasmodium falciparum 3D7 (PF3D7_0213400) (UniProt Q7YTF7). Briefly: inhibition of Plasmodium PK7 catalytic activity – biochemical, TCAMS antimalarial set, Kinase-Glo luminescence (AID 1159587). The settings on record: recombinant PfPK7, Kinase-Glo ATP depletion luminescence.
For assay [8], the target named is Calcium-dependent protein kinase 4 (Plasmodium falciparum (isolate 3D7)) (UniProt Q8IBS5). Description: PfCDPK4 kinase inhibitors, biochemical, TCAMS library (AID 1159588; cut-off not given, nearly all actives have IC50 up to about 0.91 µM). Conditions: recombinant PfCDPK4, Kinase-Glo ATP depletion luminescence.
Sequence of Calcium-dependent protein kinase 4 (Plasmodium falciparum (isolate 3D7)) (Q8IBS5 whole entry, looked up): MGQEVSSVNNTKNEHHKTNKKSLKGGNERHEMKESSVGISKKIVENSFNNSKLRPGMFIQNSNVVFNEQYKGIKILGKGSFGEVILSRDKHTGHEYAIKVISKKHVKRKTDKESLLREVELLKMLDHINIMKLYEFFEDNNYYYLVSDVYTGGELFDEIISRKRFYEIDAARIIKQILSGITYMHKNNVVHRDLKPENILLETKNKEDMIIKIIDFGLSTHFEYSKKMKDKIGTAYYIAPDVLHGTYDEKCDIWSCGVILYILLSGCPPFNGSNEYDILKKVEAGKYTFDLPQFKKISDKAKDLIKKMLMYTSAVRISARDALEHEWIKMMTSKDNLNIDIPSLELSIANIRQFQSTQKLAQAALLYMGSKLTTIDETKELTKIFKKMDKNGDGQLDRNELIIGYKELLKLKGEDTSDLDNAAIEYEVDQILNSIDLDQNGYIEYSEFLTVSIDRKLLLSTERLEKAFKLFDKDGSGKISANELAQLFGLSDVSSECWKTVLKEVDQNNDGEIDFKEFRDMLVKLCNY

Sequence of L-lactate dehydrogenase (Plasmodium falciparum (isolate CDC / Honduras)) (Q27743 whole entry, looked up): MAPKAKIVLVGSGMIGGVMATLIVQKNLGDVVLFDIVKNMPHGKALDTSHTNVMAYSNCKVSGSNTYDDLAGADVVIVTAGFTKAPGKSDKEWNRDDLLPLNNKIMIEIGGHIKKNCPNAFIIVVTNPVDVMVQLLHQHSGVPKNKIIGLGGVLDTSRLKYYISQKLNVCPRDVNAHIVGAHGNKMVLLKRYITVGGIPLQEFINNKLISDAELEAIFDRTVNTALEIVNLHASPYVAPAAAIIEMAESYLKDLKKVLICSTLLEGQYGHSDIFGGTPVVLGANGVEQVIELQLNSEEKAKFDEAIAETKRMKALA
Sequence of Calcium-dependent protein kinase 1 (Plasmodium falciparum (isolate 3D7)) (P62344 whole entry, looked up): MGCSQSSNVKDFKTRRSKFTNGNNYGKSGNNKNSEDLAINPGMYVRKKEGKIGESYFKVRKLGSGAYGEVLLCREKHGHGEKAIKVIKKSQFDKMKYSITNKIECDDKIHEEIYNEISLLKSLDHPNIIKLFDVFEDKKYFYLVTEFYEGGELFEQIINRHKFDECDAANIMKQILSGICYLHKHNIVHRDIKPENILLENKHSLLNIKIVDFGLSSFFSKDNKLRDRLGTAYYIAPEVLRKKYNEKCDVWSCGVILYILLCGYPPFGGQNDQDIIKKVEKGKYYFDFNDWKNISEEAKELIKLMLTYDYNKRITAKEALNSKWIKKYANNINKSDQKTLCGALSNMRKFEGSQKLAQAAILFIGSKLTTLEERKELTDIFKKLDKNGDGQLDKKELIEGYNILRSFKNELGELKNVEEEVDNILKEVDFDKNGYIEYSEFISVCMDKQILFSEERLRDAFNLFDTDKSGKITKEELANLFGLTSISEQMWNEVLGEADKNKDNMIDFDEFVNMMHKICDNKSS
Sequence of Protein kinase 7 (PK7), Plasmodium falciparum 3D7 (PF3D7_0213400) (Q7YTF7 1-343): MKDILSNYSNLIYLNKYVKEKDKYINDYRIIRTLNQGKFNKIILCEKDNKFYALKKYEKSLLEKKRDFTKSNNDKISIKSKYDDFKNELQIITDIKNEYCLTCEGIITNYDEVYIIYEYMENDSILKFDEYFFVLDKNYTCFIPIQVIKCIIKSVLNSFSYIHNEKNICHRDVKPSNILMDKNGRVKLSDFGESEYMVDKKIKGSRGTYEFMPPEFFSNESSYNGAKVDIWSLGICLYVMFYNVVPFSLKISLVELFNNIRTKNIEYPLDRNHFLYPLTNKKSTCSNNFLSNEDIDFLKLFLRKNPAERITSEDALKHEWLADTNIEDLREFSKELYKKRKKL
Sequence of Plasmodium falciparum protein kinase 6 (PK6, PF3D7_1337100) (Q8IDW1 1-305): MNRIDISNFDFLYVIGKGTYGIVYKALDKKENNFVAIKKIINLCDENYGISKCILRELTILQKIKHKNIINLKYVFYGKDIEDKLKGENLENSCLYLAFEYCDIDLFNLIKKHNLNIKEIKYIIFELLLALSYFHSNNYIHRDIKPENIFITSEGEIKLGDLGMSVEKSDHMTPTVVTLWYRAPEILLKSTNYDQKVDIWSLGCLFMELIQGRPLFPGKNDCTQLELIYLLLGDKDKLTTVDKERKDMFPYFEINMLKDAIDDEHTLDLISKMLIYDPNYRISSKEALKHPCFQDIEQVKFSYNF

Take `Cn1nc(-c2ccc(NC(=O)Nc3cc(C(F)(F)F)ccc3F)cc2)c2cnc(NCCCCN3CCCC3)nc21`: the figures for the growth inhibition in assay [1] and in assay [4] were 74% (active) and 98% (active), respectively. In addition, the figures for the inhibition in assay [2] and in assay [3] were 88% (active) and -3%, respectively. Further, the outcome in assay [5], in assay [6], in assay [7] and in assay [8] was inactive.

With `CCOC(=O)C(NC(=O)c1ccc([N+](=O)[O-])o1)C(C)C` (configuration not stated), the values for the growth inhibition in assay [1] and in assay [4] were 8% and 87% (active), respectively. Moreover, the results for the inhibition in assay [2] and in assay [3] were -3% and 0%, respectively. The outcome in assay [5], in assay [6], in assay [7] and in assay [8] was inactive.

Regarding `CCOc1ccc(C(=O)Nc2nonc2-c2ccc(OC)c(OC)c2)cc1`, the figures for the growth inhibition in assay [1] and in assay [4] were 42% and 95% (active), respectively. In addition, the inhibition in assay [2] was 7%; in assay [3] it was 5%. In addition, the result in assay [5], in assay [6], in assay [7] and in assay [8] was inactive.

For `NCc1ccc(-c2cccc(CNC3CCN(Cc4ccccc4)CC3)c2)cc1`, the growth inhibition in assay [1] was 50% (active); in assay [4], 100% (active). The figures for the inhibition in assay [2] and in assay [3] were 24% and -7%, respectively. The result in assay [5], in assay [6], in assay [7] and in assay [8] was inactive.

Regarding `CCCNCc1ccc(-c2ccc(CN(Cc3cnc(C)cn3)C(=O)CC#N)cc2)nc1`, the growth inhibition was -3% in assay [1] and 92% (active) in assay [4]. Also, the inhibition was 4% in assay [2] and 5% in assay [3]. Besides, the result in assay [5], in assay [6], in assay [7] and in assay [8] was inactive.

On to `COc1cccc(CN2CCCC(CCC(=O)Nc3ccc(C(F)(F)F)cc3)C2)c1O` (configuration not stated), for which the growth inhibition in assay [1] was 97% (active); in assay [4], 98% (active). Moreover, the inhibition was 15% in assay [2] and -2% in assay [3]. Besides, the outcome in assay [5], in assay [6], in assay [7] and in assay [8] was inactive.

Turning to `CC1CCN(CC[C@H]2CCCN2S(=O)(=O)c2cccc(NC(=O)c3cc4ccccc4s3)c2)CC1`, the growth inhibition in assay [1] was 41%; in assay [4], 97% (active). Moreover, the inhibition in assay [2] was 28%; in assay [3] it was 2%. Besides, the outcome in assay [5], in assay [6], in assay [7] and in assay [8] was inactive.

As for `CCCc1cc(C(=O)N[C@@H](Cc2ccccc2)[C@H](O)CNC(C)(C)c2cccc(OC)c2)c(F)c(N2CCCC2=O)c1`, the growth inhibition in assay [1] and in assay [4] was 98% (active) throughout. In addition, the inhibition is 7% in assay [2] and 0% in assay [3]. Further, the outcome in assay [5], in assay [6], in assay [7] and in assay [8] was inactive.

For the molecule `COc1cc2nc(NCCc3ccccc3)nc(NCCc3ccccc3)c2cc1OC`, the growth inhibition in assay [1] is 100% (active); in assay [4] it was 101% (active). Also, the inhibition in assay [2] is 99% (active); in assay [3], 2%. Further, the result in assay [5], in assay [6], in assay [7] and in assay [8] was inactive.

Regarding `Cc1ccccc1CNc1noc(-c2sccc2Br)n1`, the growth inhibition in assay [1] is 88% (active); in assay [4], 99% (active). For the same molecule, the figures for the inhibition in assay [2] and in assay [3] were -2% and -3%, respectively. Also, the outcome in assay [5], in assay [6], in assay [7] and in assay [8] was inactive.

Turning to `CN1CCCC1CNS(=O)(=O)c1ccc(C(=O)NCC2CC2)cc1` (configuration not stated), the growth inhibition in assay [1] is -7%; in assay [4] it was 91% (active). Besides, the inhibition is 17% in assay [2] and -1% in assay [3]. In addition, the outcome in assay [5], in assay [6], in assay [7] and in assay [8] was inactive.

`COc1ccccc1/C=C/C(=O)NCCC1CCN(CCCCCNC(=O)/C=C/c2ccc(Cl)c(Cl)c2)CC1`: the growth inhibition was 0% in assay [1] and 94% (active) in assay [4]. Besides, the inhibition in assay [2] is 34%; in assay [3], -4%. Besides, the outcome in assay [5], in assay [6], in assay [7] and in assay [8] was inactive.

`COc1ccc(-c2ccc(NC(=O)c3ccc(C#N)cc3)cc2)cc1CN1CCC(O)CC1`: the growth inhibition is 28% in assay [1] and 94% (active) in assay [4]. Moreover, the inhibition in assay [2] was 24%; in assay [3] it was 7%. Besides, the outcome in assay [5], in assay [6], in assay [7] and in assay [8] was inactive.

Turning to `CCNc1cc(C(=O)N[C@@H](Cc2ccccc2Cl)[C@H](O)CNC(C)CCCC(C)C)cc(N2CCCCS2(=O)=O)c1` (some centres not stated), the growth inhibition is 62% (active) in assay [1] and 97% (active) in assay [4]. Also, the inhibition is 12% in assay [2] and 2% in assay [3]. In addition, the result in assay [5], in assay [6], in assay [7] and in assay [8] was inactive.

Regarding `C=C[C@H]1CN(CCCCCCC)CC[C@H]1CC(=O)Nc1cnnc2ccc(OC)cc12`, the growth inhibition in assay [1] is 100% (active); in assay [4], 101% (active). Also, the results for the inhibition in assay [2] and in assay [3] were 12% and 3%, respectively. The result in assay [5], in assay [6], in assay [7] and in assay [8] was inactive.

Consider `O=C(NC12CC3CC(CC(C3)C1)C2)C(=O)c1c[nH]c2ccccc12`, for which the growth inhibition in assay [1] was 2%; in assay [4], 97% (active). In addition, the inhibition in assay [2] was 16%; in assay [3], 3%. The result in assay [5], in assay [6], in assay [7] and in assay [8] was inactive.

In the case of `O=C(NC1CCN(Cc2ccccc2)CC1)c1cc(-c2ccncc2)nc2ccc(Cl)cc12`, the growth inhibition in assay [1] is 27%; in assay [4] it was 97% (active). For the same molecule, the inhibition in assay [2] is 17%; in assay [3], 0%. Also, the result in assay [5], in assay [6], in assay [7] and in assay [8] was inactive.

In the case of `Cc1cc(=O)[nH]c(-n2nc(C)cc2NC(=O)C(c2ccccc2)c2ccccc2)n1`, the results for the growth inhibition in assay [1] and in assay [4] were 77% (active) and 96% (active), respectively. For the same molecule, the inhibition was 31% in assay [2] and -1% in assay [3]. In addition, the result in assay [5], in assay [6], in assay [7] and in assay [8] was inactive.

As to `CC(C)CC(NC(=O)c1ccc(F)cc1)C(=O)N[C@H](/C=N/N1CCNC1=O)CC(C)C` (some centres not stated), the growth inhibition is 84% (active) in assay [1] and 89% (active) in assay [4]. Also, the values for the inhibition in assay [2] and in assay [3] were -5% and -4%, respectively. For the same molecule, the result in assay [5], in assay [6], in assay [7] and in assay [8] was inactive.
